# HSP90 inh – HSP90 inhibitors, primary screen, cell lysate, luminescence; Rabbit reticulocyte lysate, luciferase refolding luminescence, 3 h; Heat shock protein HSP 90 (rabbit reticulocyte lysate; luciferase refolding); inhibition, % at 5.6 µM; 0.91% of 290,000 active; AID 1789, 2009;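 active = inhibition above the screen-wide mean plus 3 SD, computed separately per campaign, cut at about 16% in these data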;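 also: 0% = DMSO wells and 100% = 60 µM geldanamycin wells; inhibitors lower the luminescence because luciferase stays unfolded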
# HSF-1 act – HSF-1 activators, primary screen, NIH3T3-HGL cells, MG132 stress, luminescence, single point; NIH3T3-HGL HSF-1 luciferase reporter, 8 h; 100% = twice DMSO control signal; activation, % at 9 µM; 1.7% of 300,000 active; AID 504408, 2011;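 active = mean replicate activation of at least 50% with a set share of replicates each reaching 50%; inconclusive = only one of those two conditions met; inactive = mean below 50% and too few replicates reaching it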;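 also: 0% = median of the neutral control wells and 100% = twice that signal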
# FXN GAA850 act – FXN promoter activators, primary screen, cell-based, luciferase luminescence, HEK293 lucGAA850; 0.56% of 360,000 active; HEK293 lucGAA850 FXN promoter luciferase reporter, 24 h; percent of 10 µM SAHA response; activation, % at 6 µM;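 active = activation above the average of all compounds screened plus 3 SD, cutoff fixed separately per campaign, cut at about 7.5% in these data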;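 also: 0% = DMSO wells and 100% = 10 µM SAHA wells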
# HSF1 inh – HSF1 inhibitors in luciferase reporter cells, primary screen, cell-based, NIH3T3, luminescence. activity change, negative = inhibition, % at 7.5 µM (by protocol). NIH3T3-HGL HSE-luciferase, MG132-induced, luminescence 8 h; hits give low values. 0.77% of 300,000 active;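 active = more than half of replicate wells show activity change below -50%, luminescence cut by over half; inconclusive = some wells, but at most half, below -50%; inactive = no replicate well below -50%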;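 also: luciferase reports HSF-1 transcriptional activity via heat shock element; 0% = median of DMSO wells and -100% = zero luminescence signal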
# AHR activator – AHR activators, primary screen, cell-based, luminescence, luciferase reporter, human. Aryl hydrocarbon receptor (Homo sapiens), P35869. 2.5% of 320,000 active. AHR-responsive luciferase reporter cells. activation, % at 5 µM; in the data active = activation above about 47%;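 also: 0% = vehicle wells and 100% = reference agonist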
# Target sequence (P35869 whole entry, looked up): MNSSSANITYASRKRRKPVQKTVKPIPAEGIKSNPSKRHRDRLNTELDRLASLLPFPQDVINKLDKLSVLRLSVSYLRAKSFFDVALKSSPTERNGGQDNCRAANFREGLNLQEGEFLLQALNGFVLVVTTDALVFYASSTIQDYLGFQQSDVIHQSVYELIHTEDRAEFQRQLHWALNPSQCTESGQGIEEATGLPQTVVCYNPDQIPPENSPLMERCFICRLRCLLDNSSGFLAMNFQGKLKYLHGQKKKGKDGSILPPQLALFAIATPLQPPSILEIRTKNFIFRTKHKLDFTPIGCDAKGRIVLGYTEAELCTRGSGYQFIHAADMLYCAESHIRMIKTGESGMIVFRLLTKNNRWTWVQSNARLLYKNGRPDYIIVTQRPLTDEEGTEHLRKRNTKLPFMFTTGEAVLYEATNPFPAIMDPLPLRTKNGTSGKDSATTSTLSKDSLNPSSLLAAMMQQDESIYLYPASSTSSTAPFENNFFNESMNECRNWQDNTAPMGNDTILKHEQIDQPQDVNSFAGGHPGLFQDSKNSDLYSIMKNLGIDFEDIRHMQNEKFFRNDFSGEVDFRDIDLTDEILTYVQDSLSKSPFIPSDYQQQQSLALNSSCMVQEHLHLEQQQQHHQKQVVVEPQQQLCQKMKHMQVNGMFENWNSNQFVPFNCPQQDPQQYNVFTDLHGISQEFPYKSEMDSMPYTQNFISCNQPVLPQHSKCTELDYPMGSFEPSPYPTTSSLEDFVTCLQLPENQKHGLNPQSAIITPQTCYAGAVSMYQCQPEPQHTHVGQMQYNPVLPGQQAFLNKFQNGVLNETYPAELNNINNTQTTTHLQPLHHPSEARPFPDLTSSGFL
# DAX1 inh – DAX1 (NR0B1) inhibitors, primary screen, cell-based, HEK293, Gal4-DAX1, luciferase luminescence; Nuclear receptor subfamily 0 group B member 1 (Homo sapiens), P51843; HEK293 Gal4-DAX1 luciferase reporter; inhibition, % at 6.75 µM; 0.99% of 340,000 active; AID 504766, 2011;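 active = inhibition above the mean over all tested compounds plus 3 SD, cut at about 4.2% in these data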;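 also: 0% = DAX1-transfected cells with DMSO and 100% = empty-vector control cells with DMSO; inhibition shows as a rise in luminescence from relieved DAX1 repression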
# An asterisk follows results filed as active; ? = inconclusive; . = no result shown. The list is not random: actives were taken first. Their share in the collection is about 5.9%.
SMILES,HSP90 inh,HSF-1 act,FXN GAA850 act,HSF1 inh,AHR activator,DAX1 inh
COc1ccc(S(=O)(=O)N(C)c2ccc(C(=O)NCc3ccccn3)cc2)cc1,4,68*,-2,23,2,1
COc1cc(Br)c(CC(=O)NC2CC2)cc1OC,-2,-12,1,-10,1,-2
O=c1[nH]c2ccccc2nc1/C=C(\O)C1CC1,-7,24,0,14,18,0
COc1cc(C(=O)NNc2nc3cc4c(cc3s2)OCO4)cc(OC)c1OC,2,62*,0,26,10,0
N#C/C(=C/c1ccc(N2CCCCCC2)o1)c1cccc(F)c1,2,81*,6,48,0,-2
S=C(N/N=C/c1ccccc1Cl)Nc1ccccc1,-2,72*,2,30,62*,4.4*
CC(C)C(=O)O/N=C1\CCS(=O)(=O)c2sccc21,-1,-15,0,-6,5,6.2*
COc1cc2cnc(-c3ccsc3)c(-c3ccc(F)cc3)c2cc1OC,.,.,-1,.,1,-1
CC1CN(C(=O)Cn2cc(S(=O)(=O)CC(=O)N3CCOCC3)c3ccccc32)CC(C)O1 (stereo unspecified),-3,8,1,1,0,1
NNC(=O)c1ccc(COc2ccc3c(c2)CCC3)o1,9,41,4,12,59*,1
COc1ccc(Nc2nc(-c3sc(C)nc3C)cs2)c(OC)c1,11,17,-1,-7,0,-4
COc1ccc(NS(=O)(=O)c2csc(C(=O)Nc3ccccc3)c2)cc1,2,17,-2,12,3,0
COc1cccc(/C=N/n2nnnc2N)c1OCc1ccccc1Cl,-3,-1,-1,-7,4,-1
CCN(c1ccccc1)S(=O)(=O)c1cccc(C(=O)N(C)CCOc2ccccc2)c1,.,18,1,12,-1,0
CC(OC(=O)CCc1ccccc1)C(=O)Nc1ccc(Cl)cn1 (stereo unspecified),.,-9,0,-4,-1,0
Cc1ccc(F)c(CNC(=O)C2(C)CCCN2C(=O)C(C)C)c1F (stereo unspecified),.,.,0,.,.,.
CCN1CCN(Cc2ccc(NC(=O)c3ccc(C)c(NC(=O)c4cccc5[nH]ccc45)c3)cc2C(F)(F)F)CC1,.,-62,-5,-55*,4,0
COCCCN1C(=O)C2C(C(=O)Nc3cc(C)cc(C)c3)C3C=CC2(O3)C1C(=O)NC1CCCCC1 (stereo unspecified),-1,5,-1,-7,0,0
CN1CCN(C(=O)/C=C\C(=O)O)CC1,6,-4,3,-7,-3,1
COc1ccccc1/C=C/C(=O)N1CCC(c2ccccc2)C1 (stereo unspecified),-7,44,7,13,66*,1
c1cncc(-c2noc(-c3cccc4ccccc34)n2)c1,1,17,3,19,59*,2
FC(F)(F)c1nnc(-c2ccccc2)nc1N1CCOCC1,1,3,0,-6,53*,-1
Cc1cc(O)ccc1N/C=C(\C#N)c1nc2ccccc2o1,4,12,6,16,54*,0
N#Cc1cc2c(=O)n3ccccc3nc2n(CC2CCCO2)c1=N (stereo unspecified),-3,.,.,.,.,.
Cc1cccc(S(=O)(=O)NC(=O)C2(C)CCN2C(=O)CC2CCCCC2)c1 (stereo unspecified),.,.,0,.,.,.
SMILES,HSP90 inh,HSF-1 act,FXN GAA850 act,HSF1 inh,AHR activator,DAX1 inh
Clc1ccc(-c2n[nH]c3c2Cc2ccccc2-3)cc1Cl,-4,17,.,14,60*,.
COc1cccc(C(O)c2ncc(-c3cccc(F)c3)[nH]2)c1 (stereo unspecified),.,.,-1,.,.,.
O=C(c1ccco1)N1CCN(C(=O)c2ccc(COc3ccc4c(c3)CCC4)o2)CC1,3,16,3,12,15,-2
CCCn1c(=O)c(C(=O)NCCc2ccccc2)c(O)c2ccccc21,4,-11,-1,-5,2,0
COc1ccc(C(=O)Nc2cccc3nc(C)ccc23)cc1OC,0,1,0,-2,4,1
CN(C)CCNc1nc2sc3c(c2c(=O)n1CCc1ccccc1)CCCCC3,1,8,0,-2,5,7.0*
Cc1ccc(S(=O)(=O)N2CCN(C(=O)Cn3c(=O)oc4ccccc43)CC2)c(C)c1,.,.,0,.,2,0
Oc1cc(-c2ccc(N3CCCCC3)nc2)cc2cccnc12,.,.,1,.,7,5.6*
O=c1c2ccccc2cnn1-c1nc2ccccc2[nH]1,92*,-85,-15,-83*,.,-6
COc1ccc(-c2cn[nH]c2-c2ccc(OCc3ccc([N+](=O)[O-])cc3)cc2O)cc1,3,-6,-2,-14,51*,-2
Cc1ccc(NCCC(=O)c2cccs2)cc1C,8,33,5,9,48*,1
CCN(CC)c1ccc(/C=N/NC(=O)c2ccccn2)cc1,13,20,2,3,26,4
O=C(Nc1cccc(C(F)(F)F)c1)Nc1nnc([C@@H]2C[C@H](O)[C@@H](CO)O2)s1,.,.,-3,.,.,.
Cc1ccc(COc2ccc3c(c2)OCO3)cc1,3,59*,7,51,6,1
CCN(CC)CCCNC(=O)CSc1c2c(nc3cc(Cl)ccc13)CCCC2,-2,202*,7,154,7,-1
CCCc1nnc(NC(=O)OCC)s1,1,1,2,8,74*,-1
COc1cccc(NC(=O)CCC(=O)N2CC(C)Oc3ccc(C)cc32)c1 (stereo unspecified),0,7,0,3,12,-1
Cn1c(=O)c(C(=O)NCCc2ccccc2)c(O)c2ccccc21,1,14,1,1,72*,-1
CC(=O)Nc1ccc(S(=O)(=O)NCCC(=O)Nc2cc(C)ccn2)cc1,.,-7,-1,-7,2,1
O=C(Nc1ccccc1)C1=C(c2ccccc2)S(=O)(=O)CCS1(=O)=O,1,-68,-14,-62*,.,-8
Cc1cc(C(=O)COC(=O)Cc2n[nH]c(=O)c3ccccc23)c(C)n1-c1ccc2c(c1)OCCO2,1,-58,-3,-57*,1,-1
Cc1c(C(N)=O)c(N)c(C(=O)c2ccccc2)n1-c1ccccc1,-1,-18,-3,-6,1,5.0*

# High-throughput results as filed in PubChem BioAssay.
